Screens from PubChem BioAssay.
MKP-1 inh: MKP-1 phosphatase inhibitors, primary screen, biochemical, in vitro | Dual specificity protein phosphatase 1 (Homo sapiens), P28562 | recombinant MKP-1, OMFP hydrolysis fluorescence | inhibition, %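 (compounds tested at a single concentration somewhere between 10 and 100 µM)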 | 65,000 compounds, 0.15% hits | AID 374, 2006;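 active = inhibition above about 50%, limit read from the data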;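 also: 0% = DMSO max control wells and 100% = wells with enzyme stopped by NaOH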
NADH coupling: inhibitors of PK/LDH coupling enzymes, profiling panel, artefact control, biochemical, MLSMR library; IC50, µM (doses to about 10 µM), for the others: at the highest dose inhibition; 65,000 compounds, 0.02% hits; AID 774, 2007; coupled PK/LDH NADH assays, four targets;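 active = single-dose screening hits from any of four coupled enzyme assays that gave an IC50 when retested across doses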;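 also: the DPM-DC format reads NADH fluorescence rather than 340 nm absorbance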
Autofluor 339: intrinsic fluorescence of library compounds, ex339/em460 – biochemical, MLSMR library, data from DPM-DC assay, artefact control, profiling panel. fluorescence fold increase at 10 µM. AID 709, 2007. 65,000 compounds, 5.5% hits. compound autofluorescence, ex339/em460 nm, NADH buffer; active compounds read high; 1 = no-compound wells, NADH background;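 active = at 10 µM, mean starting fluorescence two-fold or more over control wells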;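 also: signal is the first read of a kinetic run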
A340 absorber: compound light absorbance at 340 nm, profiling panel, artefact control, biochemical, MLSMR library, data from PS, PMK, MK assays. 65,000 tested, under 10 active. compound absorbance at 340 nm, fold over control. fold change at 10 µM. AID 708, 2007;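 active = at 10 µM dose, initial 340 nm absorbance at least 2 fold that of control wells; inactive = change under 2 fold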;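 also: initial absorbance extrapolated from kinetic A340 decline of NADH oxidation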
Hsp90 inh: tumor Hsp90 inhibitors, primary screen, cell lysate, fluorescence polarization, NCI-N417 lysate; Heat shock protein HSP 90-alpha (Homo sapiens), P07900; Cy3B-geldanamycin FP displacement; AID 429, 2006; 64,000 compounds, 0.35% hits; inhibition, % at 30 µM;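 active = inhibition above 50%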;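 also: 0% = tracer plus lysate wells and 100% = tracer alone without lysate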
Cdc25B inh: inhibitors of Cdc25B phosphatase catalytic domain, primary screen, biochemical, OMFP fluorescence. recombinant Cdc25B, OMFP fluorescence Ex485/Em525. 65,000 compounds, 0.1% hits. M-phase inducer phosphatase 2 (Homo sapiens), P30305. inhibition, %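 (compounds tested at 10 µM final in the well)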. AID 368, 2006; in the data active = inhibition above about 50%
Target sequence (P30305 whole entry, looked up, the tested form may be a part): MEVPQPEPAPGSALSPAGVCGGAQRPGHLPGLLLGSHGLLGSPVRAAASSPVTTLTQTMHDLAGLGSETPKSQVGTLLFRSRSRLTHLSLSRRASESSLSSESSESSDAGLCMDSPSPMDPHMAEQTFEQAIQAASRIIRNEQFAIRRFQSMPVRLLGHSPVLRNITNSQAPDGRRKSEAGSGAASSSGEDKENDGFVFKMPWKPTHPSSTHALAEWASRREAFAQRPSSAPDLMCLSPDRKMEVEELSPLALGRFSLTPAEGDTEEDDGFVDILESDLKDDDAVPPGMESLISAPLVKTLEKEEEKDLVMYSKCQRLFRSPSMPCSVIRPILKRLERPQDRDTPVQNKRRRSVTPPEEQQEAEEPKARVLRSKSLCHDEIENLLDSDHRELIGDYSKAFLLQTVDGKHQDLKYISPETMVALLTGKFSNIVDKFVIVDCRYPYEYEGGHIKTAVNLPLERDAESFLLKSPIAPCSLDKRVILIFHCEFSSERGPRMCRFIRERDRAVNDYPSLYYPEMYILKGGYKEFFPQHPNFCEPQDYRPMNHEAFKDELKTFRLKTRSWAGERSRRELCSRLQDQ
* hit, by the source's call; . = no result given. In the library only some 5.7% were active in any assay of this set; here they are far more common.

SMILES	MKP-1 inh	NADH coupling	Autofluor 339	A340 absorber	Hsp90 inh	Cdc25B inh
O=C(Cc1ccc(Cl)cc1)Nc1ccc2oc(-c3ccncc3)nc2c1	6.8	2.0%	3.62*	1.08	-5.0	-3.7
O=c1oc2c(CN3CCOCC3)c(O)ccc2c2c1CCCC2	14.0	12.0%	3.79*	1.12	-0.1	-12.2
CCOc1cc(C)c(Cl)cc1S(=O)(=O)NCC1CCCO1 (configuration not stated)	-3.6	3.0%	1.08	1.04	-1.9	-1.5
COc1cc2c(CCNC(C)=O)c[nH]c2cc1Cl	.	.	.	.	-3.0	.
CCOc1cc2c(C#N)c(N3CCOCC3)nc(N)c2c(N)n1	26.8	3.0%	5.12*	1.11	-4.9	-4.4
CC1=CC=CC2=NC(=O)CC(C)(C(=O)N(CC(=O)NC(C)C)C3CCCC3)N12 (configuration not stated)	0.6	5.0%	3.03*	1	-5.1	-7.7
COc1ccc(CCN2CC(O)=C(c3nc4ccccc4c(=O)[nH]3)C2=N)cc1OC	-2.4	4.0%	2.33*	1	-0.4	-4.9
COc1ccc(OC(C)=O)c(C2c3cc(OC)c(OC)cc3CCN2C(C)=O)c1 (configuration not stated)	5.7	8.0%	1.15	1.02	0.1	1.4
CN(C)c1nc2c(c(=O)[nH]c(=O)n2C)n1Cc1ccccc1Br	-6.3	6.0%	1.09	1	-2.5	13.6
COc1ccc(OC)c(-n2nnnc2SCC(=O)NCc2ccc3c(c2)OCO3)c1	3.2	1.0%	1.07	0.98	2.5	-6.9
Cc1cc(N2CCN(c3ccccc3)CC2)nc(-c2ccccc2)n1	3.1	4.0%	1.12	0.99	-3.3	-10.8
COc1ccc2[nH]c(=O)c(CN(CCCN3CCOCC3)C(=O)NCc3ccccc3)cc2c1	-1.5	13.0%	3.27*	1.05	1.3	-11.0
CCOC(=O)c1oc2nc(C)c3c(c2c1N)CC(C)(C)OC3	-13.3	1.0%	3.91*	1.07	1.7	2.0
CC(C)Cc1nc(N2CCOCC2)c(C#N)c2c1COC(C)(C)C2	-19.1	7.0%	2.36*	1.05	-1.8	5.7
CN(C)C(=O)/N=N/C(=O)N(C)C	.	.	.	.	5.6	.
Cn1nnnc1SCC(=O)Nc1ccccc1N1CCCCC1	16.1	4.0%	1.09	1.01	1.2	5.8
CCOc1ccccc1NC(=O)c1c(NC(=O)CNCc2ccco2)sc2c1CCC2	8.3	5.0%	1.4	1.06	-0.9	5.2
Cc1cccc(NC(=O)c2cc(NC(=O)c3ccco3)ccc2N2CCCCC2)c1	0.9	3.0%	3.01*	1.01	-0.9	-13.5
Cc1cc(-c2nn3c(C)nnc3s2)ccc1NC(=O)C(C)(C)C	8.3	7.0%	1.05	0.99	-1.7	-17.5
Cc1ccc2c(c1)[nH]c1c(=O)n(CCN3CCCCC3)cnc12	-12.1	6.0%	1.67	1.08	-5.9	2.5
COc1ccc(-c2nnc(-c3cccnc3)o2)cc1OC	8.7	4.0%	1.61	1.07	-7.2	-14.2
COc1ccc2nccc(C)c2c1	.	.	.	.	-1.3	.
Cc1oc2c(CN3CCOCC3)c(O)ccc2c(=O)c1-c1ccc(Br)cc1	3.7	6.0%	3.07*	0.99	-3.6	-2.8
CC(C(=O)N(C1CC1)C1(C(=O)Nc2ccccc2)CCCC1)N1C(=O)c2ccccc2C1=O (configuration not stated)	4.2	4.0%	1.12	1.02	-4.3	-4.6
CCOc1ccc(-c2nc(C#N)c(N3CCN(C)CC3)o2)cc1	5.6	2.0%	2.92*	1.04	0.6	-3.5
SMILES	MKP-1 inh	NADH coupling	Autofluor 339	A340 absorber	Hsp90 inh	Cdc25B inh
O=C(Nc1ccccc1F)N(CCCN1CCOCC1)Cc1cc2cc3c(cc2[nH]c1=O)OCCO3	26.5	10.0%	3.77*	1.04	-2.3	1.9
Cn1c(-c2ccc(Br)o2)nc2ccccc21	-7.7	7.0%	1.16	1.06	-5.8	4.2
O=C(CCn1c(=O)c2sccc2n(Cc2cc(=O)n3ccccc3n2)c1=O)NCc1ccco1	25.3	10.0%	2.21*	1.1	-5.4	-8.6
Cc1onc(-c2ccccc2Cl)c1C(=O)OCC(=O)N1CCCc2ccccc21	35.4	4.0%	1.1	1.03	-0.5	-5.9
COC(=O)c1nc2n(n1)C(c1cc(OC)ccc1OC)C(C(=O)OC1CCCCC1)=C(C)N2 (configuration not stated)	19.3	5.0%	1.01	1.06	.	-8.5
O=C(NCc1ccco1)c1c[nH]c2ccc(S(=O)(=O)N3CCOCC3)cc2c1=O	11.7	8.0%	2.11*	1.08	-3.7	1.1
CCOC(=O)COc1ccc2nsnc2c1	-9.4	5.0%	1.69	1.06	-14.9	4.6
CCC(=O)NC1(C(F)(F)F)C(=O)Nc2c1c(=O)n(C)c(=O)n2C (configuration not stated)	3.6	5.0%	1.14	1.05	-1.7	60.2*
O=C(Cc1ccccc1)Nc1ccc2oc(-c3cccnc3)nc2c1	2.4	1.0%	2.3*	1.09	-1.8	-8.5
CC(=O)N1C2CCCCC2S[C@H]2CCCCC21 (some centres not stated)	-24.7	2.0%	1.04	0.98	-1.3	-7.6
Cc1ccc(S(=O)(=O)NCc2ccncc2)cc1	-4.5	5.0%	1.08	0.97	0.2	-6.2
COc1cc(C(N)=O)ccc1OCc1ccccc1	3.9	3.0%	1.06	1.01	-3.1	4.7
Cc1ccc(OC(=O)c2cccc(C(=O)Oc3ccc(C)cn3)n2)nc1	4.8	0.0%	1.31	1.06	2.6	-13.7
O=C(CN1C(=O)c2cccc3cccc1c23)N1CCN(c2cccc(Cl)c2)CC1	2.9	16.0%	2.37*	1.04	-1.6	-18.3
CCN1CCN(C(=O)c2cc3c(=O)n4ccccc4nc3n2Cc2ccccc2)CC1	31.4	2.0%	3.89*	1.09	-6.9	-7.3
CCOC(=O)CSc1nnc(-c2ccccc2NC(=O)c2ccccc2)o1	4.4	8.0%	1.45	1.03	1.3	-3.1
O=C(CN1C(=O)C2CCCN2c2ncc(Cl)cc21)NCc1ccc2c(c1)OCO2 (configuration not stated)	31.7	3.0%	1.52	1.06	-1.9	4.9
O=C(Nc1cccc(S(=O)(=O)c2cccc(NC(=O)C3CC3)c2)c1)C1CC1	5.4	5.0%	1.13	1.03	-2.8	-8.8
